Measured values: paper PMC5700166

Target: T1, GST-Nv-NF-kB (Ser allele) (Nematostella vectensis, UniProt A7UNT2 2-411)
T1 sequence: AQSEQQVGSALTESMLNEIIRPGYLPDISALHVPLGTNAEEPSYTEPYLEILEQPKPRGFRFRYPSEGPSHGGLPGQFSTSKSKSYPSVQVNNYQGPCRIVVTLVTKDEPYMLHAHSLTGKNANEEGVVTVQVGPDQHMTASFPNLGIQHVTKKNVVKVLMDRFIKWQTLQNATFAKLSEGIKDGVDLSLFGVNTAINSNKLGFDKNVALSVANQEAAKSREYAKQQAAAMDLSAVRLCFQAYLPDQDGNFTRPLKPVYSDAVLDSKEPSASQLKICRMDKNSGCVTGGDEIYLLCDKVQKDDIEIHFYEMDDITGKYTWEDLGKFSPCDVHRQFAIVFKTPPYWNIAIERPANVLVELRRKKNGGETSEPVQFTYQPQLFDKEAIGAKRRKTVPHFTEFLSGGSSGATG
Experiment: protein-binding microarray (PBM); PBM: ~300 nM protein, 6 mM HEPES pH 7.8, 80 mM KCl, 0.5 mM EDTA, 0.5 mM EGTA, 6% glycerol, 35 ng/ul poly-dIdC, 1% milk, 1 h, room temperature; Ap Aiptasia and Nv Nematostella (sea anemones) / Co Capsaspora / Aq Amphimedon (sponge) / Dm Drosophila / Hu human; RHD is the Rel homology domain; high values mean tight binding
Conditions: dsDNA, one strand shown

Row | Sequence | binding signal [z-score]
1 | CCGATTAACATCAAGGGGGGGAATGATGTTAATCGGGTCTTGATTCGCTTGACGCTGCTG | 6
2 | CCGATTAACATCACATTGGGAAATGATGTTAATCGGGTCTTGATTCGCTTGACGCTGCTG | 1.58
3 | CCGATTAACATCAGGGGACGTTATGATGTTAATCGGGTCTTGATTCGCTTGACGCTGCTG | 4.91
4 | CCGATTAACATCATGGGAAGGTTTGATGTTAATCGGGTCTTGATTCGCTTGACGCTGCTG | 1.52
5 | CCGATTAACATCAGGACTGCCCCTGATGTTAATCGGGTCTTGATTCGCTTGACGCTGCTG | 1.72
6 | CCGATTAACATCAGGGGGTATTATGATGTTAATCGGGTCTTGATTCGCTTGACGCTGCTG | 6.38
7 | CCGATTAACATCAGAATACCCCCTGATGTTAATCGGGTCTTGATTCGCTTGACGCTGCTG | 6.16
8 | CCGATTAACATCAAATAAGCCCCTGATGTTAATCGGGTCTTGATTCGCTTGACGCTGCTG | 4
9 | CCGATTAACATCAAACAGTCCCCTGATGTTAATCGGGTCTTGATTCGCTTGACGCTGCTG | 4.53
10 | CCGATTAACATCAATAAAATCCCTGATGTTAATCGGGTCTTGATTCGCTTGACGCTGCTG | 4.09
11 | CCGATTAACATCAGAAACCCCCATGATGTTAATCGGGTCTTGATTCGCTTGACGCTGCTG | 6.17
12 | CCGATTAACATCAAATTCCCTTATGATGTTAATCGGGTCTTGATTCGCTTGACGCTGCTG | 6.07
13 | CCGATTAACATCAAACCCCCCCTTGATGTTAATCGGGTCTTGATTCGCTTGACGCTGCTG | 4.97
14 | CCGATTAACATCAAAAATATTCCTGATGTTAATCGGGTCTTGATTCGCTTGACGCTGCTG | 1.03
15 | CCGATTAACATCAGAACCCCCCCTGATGTTAATCGGGTCTTGATTCGCTTGACGCTGCTG | 5.04
16 | CCGATTAACATCAAGGAGTCCCCTGATGTTAATCGGGTCTTGATTCGCTTGACGCTGCTG | 5.36
17 | CCGATTAACATCAAGGGGGGGGATGATGTTAATCGGGTCTTGATTCGCTTGACGCTGCTG | 5.62
18 | CCGATTAACATCAGGCATTCCCATGATGTTAATCGGGTCTTGATTCGCTTGACGCTGCTG | 1.11
19 | CCGATTAACATCAGAAAAACACCTGATGTTAATCGGGTCTTGATTCGCTTGACGCTGCTG | 4.39
20 | CCGATTAACATCAGGGGGGGACATGATGTTAATCGGGTCTTGATTCGCTTGACGCTGCTG | 4.34
21 | CCGATTAACATCAATATCCCCCCTGATGTTAATCGGGTCTTGATTCGCTTGACGCTGCTG | 6.44
22 | CCGATTAACATCAAAAAAACCCTTGATGTTAATCGGGTCTTGATTCGCTTGACGCTGCTG | 5.27
23 | CCGATTAACATCAAAAAACCCCGTGATGTTAATCGGGTCTTGATTCGCTTGACGCTGCTG | 6.46
24 | CCGATTAACATCAAGGGGGGGGCTGATGTTAATCGGGTCTTGATTCGCTTGACGCTGCTG | 3.66
25 | CCGATTAACATCAGATAAACCCCTGATGTTAATCGGGTCTTGATTCGCTTGACGCTGCTG | 3.09
26 | CCGATTAACATCAATCCCCCCCGTGATGTTAATCGGGTCTTGATTCGCTTGACGCTGCTG | 4.97
27 | CCGATTAACATCAAGGGGGATACTGATGTTAATCGGGTCTTGATTCGCTTGACGCTGCTG | 5.52
